# Data reported in PubChem BioAssay AID1508600 (Functional Genomics Laboratory (NCATS/FGL), 2020).
# Hit rate of the full screen: of about 53,000 sequences, about 3,700 (7%) were called active.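 The calls were made as follows: active = gene knockdowns whose robust z-score for IL-1 alpha signal is at least 2 or at most -2, so actives lie on both sides; inactive = the rest.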 This excerpt belongs to a sample that is enriched for actives.
# Assay: Components of the Cytosolic LPS Sensing Pathway: Gene Identification via Genome-wide siRNA Screen;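 also: robust z of the log signal after scaling to non-targeting control siRNA wells of the plate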
# Conditions: RAW264.7 macrophages, IL-1a HTRF, actives lie on both sides, screened at 100 nM (by protocol), cells primed 5 h with Pam3CSK4 first
# Procedure, shortened: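 IL-1a HTRF of supernatants after 24 hour LipidA transfection of Pam3CSK4-primed (5 hours) RAW264.7 cells, 48h post-siRNA transfection (100 nM). Scores: percent of plate negative-control median, then log-based robust z-score.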
row,Sequence,z-score
1,GGAACUGGGAGACCUAUAATT against Angptl2,-2.01 (active)
2,CGCGAGGUCUUCGAAAGAATT against Siva1,-0.884 (inactive)
3,CCAGUUAAGCCAAACUAUGTT against Wdr5,-2.21 (active)
4,CAGCAUCUUUGAUUGUCUGTT against Tssc4,2.15 (active)
5,GGCUUUUGUCAAACAGCAUTT against Ins1,-2.9 (active)
6,GGAGACGAGAAACAAACCCTT against Diaph2,1.68 (inactive)
7,GGCUACAGAAGCUACUAAATT against Akr1c6,1.23 (inactive)
8,GCUCUAGACAUAUGAGGCUTT against Wee2,-0.0864 (inactive)
9,GCCAAACUAUCAGAGAUGGTT against Slc38a7,0.0528 (inactive)
10,GGUGACUUCGGAGAAAAGGTT against Sncaip,0.257 (inactive)
11,GGAGGAAGAGGAGAAUCUATT against Supt6,-2.57 (active)
12,GGUUUCUGCCCAGAGUCUATT against 2010106E10Rik,-2.78 (active)
13,GCCGUUCAUUUCAACCGUGTT against Wdr5,-0.0339 (inactive)
14,GCCCAUCUUAGCAUUCUCUTT against Aldh4a1,-1.91 (inactive)
15,ACCCUUUUGUUUACACUCUTT against Olfr763,-0.76 (inactive)
16,GCAACCUGUCAUUUUGUGATT against Olfr1134,-1.74 (inactive)
17,GGAGAAAAGCUGUAUACACTT against Tmem177,1.22 (inactive)
18,CCCUCUUAGGAGCUAGUGATT against Atp2b4,-1.85 (inactive)
19,GGAUGUCACUCUUGCAUUGTT against Olfr948,0.75 (inactive)
20,GGACUGCCUUAAUUAAAGUTT against Coa6,1.7 (inactive)
21,GGUGAUGCAGCAGAUCAUUTT against Nfyc,0.0427 (inactive)
22,GGAAGCUAUGAACAAUACATT against Sulf2,0.00856 (inactive)
23,GGAAUGGUUUUAUUUUUGGTT against Noa1,-0.0245 (inactive)

row,Sequence,z-score
1,GGUGUACAUGGACAUCAAGTT against Ppie,0.0171 (inactive)
2,GGUGCGUCCUGAAAUCAUCTT against Txndc12,-2.52 (active)
3,GUCCCAGUACUUCUUGUUUTT against Vmn1r27,0.675 (inactive)
4,GGAGAGAGGACAACUUCUCTT against Mrm1,1.3 (inactive)
5,GGAAGUGGAAAAACUGGUGTT against Ddx1,-1.21 (inactive)
6,GGUGUUAUCUGCAUCAUCATT against Cyp4f15,-1.42 (inactive)
7,GCAGUGUCUAGGACAGUCATT against Pdcd5,0.0243 (inactive)
8,GCCACGUCUAAGUAUCAUUTT against Col6a1,-0.377 (inactive)
9,GGCUGUGAUUGGCAAUCUATT against 6430548M08Rik,-3.04 (active)
10,CCUGGACCCAUGAAGUCUUTT against Ahnak,0.911 (inactive)
11,GGAGGAUACAGUGGAGGGATT against Fbxl19,2.81 (active)
12,GGAGAUGGAUAAUUACGAGTT against Ift27,0.344 (inactive)
13,CGGAUUACAAACCAUAAAATT against Mex3b,-0.497 (inactive)
14,GGCUGCUUUACUGAAGUAATT against C2cd6,1.29 (inactive)
15,GGUUGUGCAAGAGUAUGAATT against Nphs2,0.316 (inactive)
16,GGCAACACACUGUCAUUUCTT against Il9,-1.06 (inactive)
17,GGUCACUCAAAGAAUUAUGTT against Srr,-1.05 (inactive)
18,GGUGUAUACUGUGAAAUCATT against Notch1,-0.319 (inactive)
19,GCGCAAUAAGAUCUUCAUGTT against Ddx55,0.454 (inactive)
20,GGCACCUCUGCUUUUAAAGTT against Mrm2,0.926 (inactive)
21,GGAAAUUAGUGCUGGGCGUTT against Erbb3,0.424 (inactive)
22,GCUGGUUUCAUCCGCCAUATT against Dvl3,1.18 (inactive)
23,GGUCAUAGAUGAGCUUAGUTT against Appl1,-0.763 (inactive)

row,Sequence,z-score
1,GGAAUCGAAACCAAUGUGUTT against Il1rl2,-0.471 (inactive)
2,GCAGAUCUUGUGAUUAAUGTT against Ildr1,0.882 (inactive)
3,CGACCUCCAGUAAUAACCUTT against Olfr310,-0.746 (inactive)
4,CCAUGGCACAGACAGCUAUTT against Celf1,-2.02 (active)
5,GCCGGCCAGAAUAUACAUUTT against Fndc10,0.415 (inactive)
6,GCCAUUAUAUAGUCCUACCTT against Klf1,0.719 (inactive)
7,GGAGCAGACGAUAUGCAGATT against Copb2,0.559 (inactive)
8,GGUGGCACUCUUUCAGAUCTT against Dennd1a,2.08 (active)
9,GGCUUUGUCUUGAAUGGCUTT against Adgre1,-1.11 (inactive)
10,GGUUGUAACUUGUAAGGCATT against Rnf144b,0.123 (inactive)
11,GCCCAUUGAUCCGGAGUAATT against Dusp28,0.252 (inactive)
12,CCUGGCAGUAAAAGAUUGCTT against Ndst3,0.836 (inactive)
13,GGGAGCUCCAUUUAAAUUATT against Cnot6,-0.516 (inactive)
14,CCCUCCAGAAAAACAGUUUTT against Znrd2,0.284 (inactive)
15,GGCCAGCUCUCUUUUGCUATT against Cflar,2.5 (active)
16,GGACAGUUUAAGGACAACATT against Morn2,0.18 (inactive)
17,GGUGUCUACUCUGAGUUGCTT against Pan2,1.94 (inactive)
18,GGGCAUGAAUGGUUACUUATT against Mllt6,1.24 (inactive)
19,GCCAGUUUAAGUCUCUCCATT against Tmem168,-2.37 (active)
20,GGACGAUUGCCAUAUGAACTT against Ice2,-0.99 (inactive)
21,GGGUAGAAUGUGUGUGUCUTT against Abhd15,-2.52 (active)
22,CCAAAUUGCUGACUUAUUCTT against Ccna2,0.794 (inactive)
23,GCUCAACACUCGACAUUGUTT against Rrm1,-2.56 (active)
